Experimental data published in PubChem BioAssay.
Where “and” joins values, the source holds several entries; their conditions need not be identical. Equal entries are not always repeated. Calls of active or inactive are those of the source. Unless noted, the rule behind the calls is not given here.

Key:
[1] = P. berghei load reduction in hepatocytes – cell-based, HepG2, luciferase luminescence, HepG2 viability, primary screen (AID 624349; in the data active = parasite load remaining mostly below about 12%, no sharp cut-off; inactive = mostly above about 10%;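 note: 100% = mean of DMSO negative control wells on the same plate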); conditions: P. berghei liver stage in HepG2, luciferase luminescence, concentration not given here; parasite load remaining: stronger effect = lower value; viability: measured here: HepG2 viability without parasites
[2] = signal quenchers or enhancers, Cy5 substrate/SSB – biochemical, NIH Clinical Collection, E. coli SSB, artefact control for HCV NS3 helicase inhibitor project (AID 743268); conditions: Cy5-oligo bound E. coli SSB, fluorescence interference
[3] = test system: Hepatitis C virus NS3 helicase; test: blockers of NS3h binding to DNA – biochemical, fluorescence polarization, NIH Clinical Collection, primary screen (AID 743270); conditions: NS3 helicase binding to Cy5-dT15 DNA, stronger effect = higher value, concentration not given here
[4] = molecular target: Single-stranded DNA-binding protein (Escherichia coli (strain K12)) (UniProt P0AGE0); test: SSB-ssDNA binding inhibitors – biochemical, fluorescence polarization, NIH Clinical Collection, counter-screen for HCV NS3 helicase inhibitor project (AID 743271; in the data active = inhibition above about 28%); conditions: E. coli SSB-DNA binding, stronger effect = higher value, concentration not given here
[5] = compounds distorting NS3 helicase fluorescence signal – biochemical, NIH Clinical Collection, artefact control for HCV NS3 helicase inhibitor project (AID 743272); conditions: fluorescence interference counterscreen, HCV NS3 helicase assay; stronger effect = lower value;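 note: HCV NS3 helicase with a Cy5 labelled single stranded DNA probe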
[6] = Wnt pathway potentiators raising nuclear beta-catenin – imaging, WNT3A-conditioned medium, mouse C2C12, NPC library, primary screen (AID 1117326; in the data active = nuclear beta-catenin stimulation mostly above about 4.2%, no sharp cut-off; inactive = mostly below about 10%); conditions: stronger effect = higher value
[7] = stimulators of insulin release from INS-1E, primary screen, cell-based, 5 mM glucose, NPC library (AID 1117329;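 active = compound raises insulin release from rat beta cells at 5 mM glucose, no numeric limit stated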); conditions: rat INS-1E insulin secretion, at 10 µM, stronger effect = higher value
[8] = growth inhibition of GSK3B-pretreated HCT116 cells – cell-based, CellTiter-Glo, 0.2 to 20 µM (AID 1117336;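 active = compounds lowering colon cancer cell viability after pretreatment blocking the GSK3B kinase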); conditions: HCT116 viability after GSK3B inhibitor, at 20 µM, stronger effect = higher value
[9] = inhibition of endothelial tube formation, primary screen, imaging, VEGF stimulated, CD31 staining, tube area, NPC library (AID 1117340;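 active = compound that reduces growth-factor-driven endothelial tube area in a mixed cell culture, no cutoff stated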); conditions: VEGF-stimulated ADSC/ECFC co-culture, at 10 µM, stronger effect = higher value
[10] = GLP1 release stimulators, primary, NCI-H716, NPC library (AID 1117341;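 active = compound raises GLP1 secretion from the human gut endocrine cells, with no numeric limit stated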); conditions: NCI-H716 cells, at 10 µM, stronger effect = higher value
[11] = HCT116 colon cancer cell growth inhibition, primary screen, CellTiter-Glo luminescence, NPC library (AID 1117342;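 active = compounds that lower survival of HCT116 colon cancer cells in the luminescence readout, no numeric limit stated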); conditions: at 20 µM (top of the series)
[12] = reduced SW480 viability measured with CellTiter-Glo, NPC library, primary (AID 1117343;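 active = compounds that lower viability of the colon cancer cells in the luminescence readout, with no numeric limit stated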); conditions: CellTiter-Glo luminescence; at 20 µM (top of the series)
[13] = NPC library primary testing for decreased DLD-1 cell viability via CellTiter-Glo (AID 1117346;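 active = compounds that lower survival of DLD-1 colon cancer cells in the luminescence readout, no cutoff given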); conditions: DLD-1 viability, CellTiter-Glo luminescence; at 20 µM (top of the series)
[14] = test system: Hepatitis C virus NS3 helicase; test: blockers of NS3h binding to ssDNA – biochemical, fluorescence polarization, LOPAC1280 library, primary screen (AID 687035; in the data active = inhibition above about 37%); conditions: Purified HCV NS3 helicase, Cy5-dT15 ssDNA binding fluorescence polarization; stronger effect = higher value; concentration not given here
[15] = compounds altering Cy5-DNA-NS3h complex signal – biochemical, LOPAC1280, artefact control for HCV NS3 helicase inhibitor project (AID 687037); conditions: Cy5-DNA-NS3h complex fluorescence interference counterscreen
[16] = test system: Neuropilin-2 / VEGF-C interaction (human); test: small molecules blocking Neuropilin-2/VEGF-C interaction – biochemical, microplate binding format, z-score (AID 743281); conditions: microplate NRP2/VEGF-C binding assay; stronger effect = lower value

CC(N)C12CC3CC(CC(C3)C1)C2 (configuration not stated)
inactive: parasite load remaining [1] 59.2% and 69.6% and 54.8% | fluorescence ratio [2] 1.02 | inhibition [3] -2.27% | inhibition [4] 1.81% | fluorescence ratio [5] 1.03 | nuclear beta-catenin stimulation ([6]; at 10 µM) 1.8% | insulin secretion stimulation [7] 11% | viability decrease [8] -3.4% | tube area decrease [9] 15.2% | GLP1 secretion stimulation [10] -0.1% | inhibition of viability [11] 7.6% | viability decrease (inhibition) [13] 6.65%
active: viability decrease (inhibition) [12] 60.8%
94.8% and 97.2% and 73%: viability [1]
0.3%: nuclear beta-catenin stimulation ([6]; stimulation, at 2 µM)

CC1(C)O[C@@H]2C[C@H]3[C@@H]4C[C@H](F)C5=CC(=O)C=C[C@]5(C)[C@@]4(F)[C@@H](O)C[C@]3(C)[C@]2(C(=O)CO)O1
active: viability decrease (inhibition) [12] 1.8%
2%: nuclear beta-catenin stimulation ([6]; stimulation, at 2 µM)
inactive: parasite load remaining [1] 46.3% and 25.1% | fluorescence ratio [2] 1 | inhibition [3] -1.36% | inhibition [4] 0.29% | fluorescence ratio [5] 0.97 | nuclear beta-catenin stimulation ([6]; at 10 µM) -1.6% | insulin secretion stimulation [7] 0.7% | viability decrease [8] -12.2% | tube area decrease [9] 14.7% | GLP1 secretion stimulation [10] -0.6% | inhibition of viability [11] 19.8% | viability decrease (inhibition) [13] 24.1%
96.3% and 68%: viability [1]

CCCOc1ccc(C(=O)OCCN(CC)CC)cc1N
active: fluorescence ratio [2] 0.101 | inhibition of viability [11] 74.2% | viability decrease (inhibition) [13] 90.1%
102% and 98.4% and 98.5%: viability [1]
inactive: parasite load remaining [1] 35.3% and 89.5% and 24.4% | inhibition [3] -4.09% | inhibition [4] 0.29% | fluorescence ratio [5] 1.02 | nuclear beta-catenin stimulation ([6]; at 10 µM) 1.3% | insulin secretion stimulation [7] 1.5% | viability decrease [8] 47.8% | tube area decrease [9] -3.5% | GLP1 secretion stimulation [10] -1% | viability decrease (inhibition) [12] 36%
5.7%: nuclear beta-catenin stimulation ([6]; stimulation, at 2 µM)

COc1ccc(C2CNC(=O)C2)cc1OC1CCCC1 (configuration not stated)
-0.4%: nuclear beta-catenin stimulation ([6]; stimulation, at 2 µM)
91.9% and 79% and 67.5%: viability [1]
inactive: parasite load remaining [1] 73.2% and 98.7% and 48.7% | inhibition [14] -7% | fluorescence ratio (interference) [15] 1 | fluorescence ratio [2] 1.03 | inhibition [3] 2.77% | inhibition [4] -0.1% | fluorescence ratio [5] 0.98 | z-score [16] 0.503 | nuclear beta-catenin stimulation ([6]; at 10 µM) -0.2% | insulin secretion stimulation [7] 0.8% | viability decrease [8] 23.9% | tube area decrease [9] 1.1% | GLP1 secretion stimulation [10] 4.4% | inhibition of viability [11] 13.6% | viability decrease (inhibition) [13] 29.1%
active: viability decrease (inhibition) [12] 88.4%

C#C[C@]1(O)CC[C@H]2[C@@H]3[C@H](C)CC4=C(CCC(=O)C4)[C@H]3CC[C@@]21C
0.8%: nuclear beta-catenin stimulation ([6]; stimulation, at 2 µM)
inactive: parasite load remaining [1] 43.6% and 8.38% | fluorescence ratio [2] 0.99 | inhibition [3] 0.66% | inhibition [4] 1.18% | fluorescence ratio [5] 0.99 | nuclear beta-catenin stimulation ([6]; at 10 µM) 7.4% | insulin secretion stimulation [7] -2.8% | viability decrease [8] 45.5% | tube area decrease [9] -5.2% | GLP1 secretion stimulation [10] 4.4% | inhibition of viability [11] -14.3%
active: viability decrease (inhibition) [12] 109% | viability decrease (inhibition) [13] 79.8%
76.2% and 73.5%: viability [1]

NC(=O)OCC(COC(N)=O)c1ccccc1
inactive: parasite load remaining [1] 83.2% and 111% | inhibition [14] -1% | fluorescence ratio (interference) [15] 1 | fluorescence ratio [2] 1.05 | inhibition [3] -2.77% | inhibition [4] -3.18% | fluorescence ratio [5] 0.9 | z-score [16] 0.0538 | nuclear beta-catenin stimulation ([6]; at 10 µM) -1.9% | insulin secretion stimulation [7] 0.3% | viability decrease [8] -7.4% | tube area decrease [9] -7.6% | GLP1 secretion stimulation [10] -3% | inhibition of viability [11] 4.1% | viability decrease (inhibition) [12] -7.2% | viability decrease (inhibition) [13] -12%
105% and 75.3%: viability [1]
0%: nuclear beta-catenin stimulation ([6]; stimulation, at 2 µM)

CN(C)CC[C@@H](c1ccc(Br)cc1)c1ccccn1
active: insulin secretion stimulation [7] 81.9%
70.1%: viability [1]
-0.3%: nuclear beta-catenin stimulation ([6]; stimulation, at 2 µM)
inactive: parasite load remaining [1] 84.6% | inhibition [14] 0% | fluorescence ratio (interference) [15] 1 | fluorescence ratio [2] 1.07 | inhibition [3] -2.77% | inhibition [4] -3.18% | fluorescence ratio [5] 0.87 | z-score [16] -0.605 | nuclear beta-catenin stimulation ([6]; at 10 µM) 1.1% | viability decrease [8] -41.6% | tube area decrease [9] -18.3% | GLP1 secretion stimulation [10] 1.6% | inhibition of viability [11] 27.2% | viability decrease (inhibition) [12] 30.9% | viability decrease (inhibition) [13] 10.2%

CC(=O)O[C@H]1C[C@@H]2CC[C@@H]3[C@H](CC[C@@]4(C)[C@H]3C[C@H]([N+]3(C)CCCCC3)[C@@H]4OC(C)=O)[C@@]2(C)C[C@@H]1N1CCCCC1
-1.2%: nuclear beta-catenin stimulation ([6]; stimulation, at 2 µM)
76.1% and 73.5%: viability [1]
inactive: parasite load remaining [1] 67.6% and 50.8% | fluorescence ratio [2] 1 | inhibition [3] -0.22% | inhibition [4] 5.91% | fluorescence ratio [5] 1 | nuclear beta-catenin stimulation ([6]; at 10 µM) -1.4% | insulin secretion stimulation [7] 0.6% | viability decrease [8] -4.1% | tube area decrease [9] 4.6% | GLP1 secretion stimulation [10] 13.2% | inhibition of viability [11] 3.2% | viability decrease (inhibition) [12] -6.9% | viability decrease (inhibition) [13] -7.1%

COc1ccccc1N1CCN(CC(O)COc2cccc3ccccc23)CC1 (configuration not stated)
1.7%: nuclear beta-catenin stimulation ([6]; stimulation, at 2 µM)
inactive: parasite load remaining [1] 54.9% and 58.6% and 42.9% | inhibition [14] -2% | fluorescence ratio (interference) [15] 1 | fluorescence ratio [2] 0.97 | inhibition [3] 5.15% | inhibition [4] 5.29% | fluorescence ratio [5] 0.89 | z-score [16] 1.13 | nuclear beta-catenin stimulation ([6]; at 10 µM) 1.5% | insulin secretion stimulation [7] 0.4% | viability decrease [8] 0.8% | tube area decrease [9] 35.4% | GLP1 secretion stimulation [10] 10%
active: inhibition of viability [11] 64.7% | viability decrease (inhibition) [12] 92.1% | viability decrease (inhibition) [13] 59.3%
66.8% and 61.4% and 114%: viability [1]
